# Laboratory results taken from PubChem BioAssay (Tox21).
# A number with no mark means an inactive call. A call without a number means that no potency is given here. The source made the active and inactive calls. Unless noted, the call rests on the fitted dose curve; in most records, active means well fitted curve in the direction sought with a large enough effect in the repeat runs; inconclusive means weak or mixed curves; inactive means no such curve, though single readings can be large; an effect the other way counts as inactive or inconclusive.
# Experiments:
# [1] = qHTS assay to identify small molecule antagonists of the thyroid receptor (TR) signaling pathway - cell viability counter screen (AID 743064); further: nearly all actives have a fitted effect of over 50% in size; further: potency means the concentration at half of the fitted maximal effect
# How it was run: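 CellTiter-Fluor readout, 30 min at 37 °C/5% CO2, following 23.5 h incubation of GH3.TRE-Luc cells with test compound and 1 nM T3 (final).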
# [2] = qHTS assay to identify small molecule antagonists of the thyroid receptor (TR) signaling pathway (AID 743065); further: nearly all actives have a fitted effect of over 55% in size; further: potency means the concentration at half of the fitted maximal effect
# How it was run: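 Antagonism measured as loss of luciferase signal in GH3 cells stably carrying a TRE-luciferase reporter, co-treated with compound and T3 (1 nM final) for 23.5 h at 37 C. Viability was read in the same well by CellTiter-Fluor.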
# [3] = system: thyroid hormone receptor (rat, GH3 cells); experiment: qHTS assay to identify small molecule agonists of the thyroid receptor (TR) signaling pathway (AID 743066; calls by dose curve; further: potency means the concentration at half of the fitted maximal effect)
# [4] = target: Estrogen receptor (Homo sapiens) (UniProt P03372); experiment: qHTS assay to identify small molecule antagonists of the estrogen receptor alpha (ER-alpha) signaling pathway (AID 743069; active means well fitted curve in the direction sought with a large enough effect in the signal ratio in the repeat runs, not every such curve was filed as active; inconclusive means weak or mixed curves, or effect the other way; inactive means no such curve, though single readings can be large or run the other way; the % refers to the signal ratio)
# Estrogen receptor (Homo sapiens), sequence (P03372 whole entry, looked up): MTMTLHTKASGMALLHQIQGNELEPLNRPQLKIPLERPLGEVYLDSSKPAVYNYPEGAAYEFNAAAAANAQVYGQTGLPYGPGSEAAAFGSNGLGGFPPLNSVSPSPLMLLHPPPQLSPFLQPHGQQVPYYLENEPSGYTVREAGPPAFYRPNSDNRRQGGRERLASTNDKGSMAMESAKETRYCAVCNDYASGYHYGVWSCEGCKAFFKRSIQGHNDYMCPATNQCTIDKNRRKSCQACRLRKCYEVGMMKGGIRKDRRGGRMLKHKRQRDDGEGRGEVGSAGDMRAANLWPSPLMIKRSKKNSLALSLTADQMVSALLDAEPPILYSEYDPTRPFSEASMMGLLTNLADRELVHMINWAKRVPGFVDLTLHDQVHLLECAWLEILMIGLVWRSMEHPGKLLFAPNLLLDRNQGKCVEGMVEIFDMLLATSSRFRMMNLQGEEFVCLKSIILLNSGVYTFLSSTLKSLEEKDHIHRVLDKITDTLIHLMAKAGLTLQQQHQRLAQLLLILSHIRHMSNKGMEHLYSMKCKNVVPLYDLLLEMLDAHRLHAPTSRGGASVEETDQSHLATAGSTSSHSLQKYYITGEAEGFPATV
# How it was run: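 Fluorescence intensity from a beta-lactamase FRET substrate served as the read-out. Cells: HEK293 with stably integrated ER-alpha-UAS-bla reporter. Agonist 17beta-estradiol was co-added with compounds; incubation 18 hr at 37C, substrate 2 hr at room temperature.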
# [5] = qHTS assay to identify small molecule antagonists of the estrogen receptor alpha (ER-alpha) signaling pathway - cell viability counter screen (AID 743074; calls by dose curve; further: nearly all actives have a fitted effect of over 45% in size)
# [6] = target: Estrogen receptor (Homo sapiens) (UniProt P03372); experiment: qHTS assay to identify small molecule agonists of the estrogen receptor alpha (ER-alpha) signaling pathway (AID 743075; calls by dose curve; further: potency means the concentration at half of the fitted maximal effect)
# [7] = target: Estrogen receptor (Homo sapiens) (UniProt P03372); experiment: qHTS assay to identify small molecule agonists of the estrogen receptor alpha (ER-alpha) signaling pathway using the BG1 cell line (AID 743079); conditions: BG1Luc4E2 cells, ERE-luciferase agonist, 22 h; activation: at 70.3 µM (top of the series); further: nearly all actives have a fitted effect of over 20% in size; further: potency means the concentration at half of the fitted maximal effect
# [8] = qHTS assay to identify small molecule antagonists of the estrogen receptor alpha (ER-alpha) signaling pathway using the BG1 cell line - cell viability counter screen (AID 743081);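 further: compound given together with 17beta-estradiol as the ER stimulus; nearly all actives have a fitted effect of over 45% in size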
# Aromatase (Homo sapiens) = Aromatase (Homo sapiens) (UniProt P11511); experiment: qHTS assay to identify aromatase inhibitors (AID 743083); further: nearly all actives have a fitted effect of over 55% in size
# Aromatase (Homo sapiens), sequence (P11511 whole entry, looked up): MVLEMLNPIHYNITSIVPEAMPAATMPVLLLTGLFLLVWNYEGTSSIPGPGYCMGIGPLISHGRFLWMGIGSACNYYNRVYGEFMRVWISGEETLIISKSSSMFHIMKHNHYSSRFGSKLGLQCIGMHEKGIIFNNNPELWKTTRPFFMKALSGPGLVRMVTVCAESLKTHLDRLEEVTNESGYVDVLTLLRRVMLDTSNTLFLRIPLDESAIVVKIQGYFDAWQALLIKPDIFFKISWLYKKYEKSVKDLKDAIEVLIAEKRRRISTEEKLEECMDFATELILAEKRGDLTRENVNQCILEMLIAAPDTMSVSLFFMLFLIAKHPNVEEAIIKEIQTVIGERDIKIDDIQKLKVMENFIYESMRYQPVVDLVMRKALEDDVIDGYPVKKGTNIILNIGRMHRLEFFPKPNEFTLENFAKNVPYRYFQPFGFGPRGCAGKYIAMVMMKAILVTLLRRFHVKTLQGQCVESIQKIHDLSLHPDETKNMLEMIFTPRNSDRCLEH
# [9] = qHTS assay to identify aromatase inhibitors - cell viability counter screen (AID 743084);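 further: cells stimulated with testosterone during compound exposure; nearly all actives have a fitted effect of over 55% in size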; further: potency means the concentration at half of the fitted maximal effect
# [10] = qHTS assay to identify small molecule that activate the aryl hydrocarbon receptor (AhR) signaling pathway - cell viability counter screen (AID 743086);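 further: HepG2 liver cells carrying the AhR DRE luciferase reporter; nearly all actives have a fitted effect of over 45% in size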
# How it was run: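 Cytotoxicity counter screen: CellTiter-Fluor signal (30 min, 37 C) in 4000 HepG2 cells/well carrying the DRE-luciferase reporter, following 24 h compound exposure at 37 C.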
# [11] = target: Peroxisome proliferator-activated receptor gamma (Homo sapiens) (UniProt P37231); experiment: qHTS assay to identify small molecule agonists of the peroxisome proliferator-activated receptor gamma (PPARg) signaling pathway (AID 743094; active means well fitted activation curve with a large enough effect in the signal ratio in the repeat runs, not every such curve was filed as active; inconclusive means weak or mixed curves, or effect the other way; inactive means no such curve, though single readings can be large or run the other way; the % refers to the signal ratio)
# Peroxisome proliferator-activated receptor gamma (Homo sapiens), sequence (P37231 whole entry, looked up): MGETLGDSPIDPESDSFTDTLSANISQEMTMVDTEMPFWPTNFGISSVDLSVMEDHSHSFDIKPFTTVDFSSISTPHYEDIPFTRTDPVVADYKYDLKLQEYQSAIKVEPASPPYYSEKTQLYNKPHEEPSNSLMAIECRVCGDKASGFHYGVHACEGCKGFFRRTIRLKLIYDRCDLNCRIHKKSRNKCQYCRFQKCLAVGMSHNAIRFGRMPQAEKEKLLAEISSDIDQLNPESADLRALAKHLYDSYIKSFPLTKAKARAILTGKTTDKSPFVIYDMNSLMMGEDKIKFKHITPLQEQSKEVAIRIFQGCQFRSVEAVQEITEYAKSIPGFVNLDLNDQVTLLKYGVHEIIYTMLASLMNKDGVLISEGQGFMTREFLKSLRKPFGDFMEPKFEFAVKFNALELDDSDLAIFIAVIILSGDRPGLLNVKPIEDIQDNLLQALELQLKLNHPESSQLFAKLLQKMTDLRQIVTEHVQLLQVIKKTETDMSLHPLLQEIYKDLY
# How it was run: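 Cell-based bla reporter, HEK293H background, PPARg-driven UAS. Pre-incubation 5 h, 37C, 5% CO2. Compound 17 h, 37C. Substrate 1 h RT; fluorescence.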
# [12] = qHTS assay to identify small molecule phospholipidosis (PLD) inducers (AID 1259344; active means well fitted curve in the direction sought with a large enough effect; inconclusive means small, poorly fitted or top-dose-only effect, or another doubt; inactive means no such curve, though single readings can be large; an effect the other way counts as inactive or inconclusive)
# How it was run: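 Accumulated phospholipid, stained red by LipidTOX during 24 h compound treatment of HepG2 cells at 37 C, is quantified from images as pit number and intensity, normalised per cell using Hoechst-stained nuclei.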
# [13] = target: Nuclear receptor subfamily 1 group I member 2 (Rattus norvegicus) (UniProt Q9R1A7); experiment: Rat pregnane X receptor (rPXR) activation by small molecules, qHTS assay (AID 1346983); conditions: rPXR luciferase reporter cells, One-Glo luminescence, 24 h; max activation: stronger effect = higher value; further: nearly all actives have a fitted effect of over 20% in size
# Nuclear receptor subfamily 1 group I member 2 (Rattus norvegicus), sequence (Q9R1A7 whole entry, looked up): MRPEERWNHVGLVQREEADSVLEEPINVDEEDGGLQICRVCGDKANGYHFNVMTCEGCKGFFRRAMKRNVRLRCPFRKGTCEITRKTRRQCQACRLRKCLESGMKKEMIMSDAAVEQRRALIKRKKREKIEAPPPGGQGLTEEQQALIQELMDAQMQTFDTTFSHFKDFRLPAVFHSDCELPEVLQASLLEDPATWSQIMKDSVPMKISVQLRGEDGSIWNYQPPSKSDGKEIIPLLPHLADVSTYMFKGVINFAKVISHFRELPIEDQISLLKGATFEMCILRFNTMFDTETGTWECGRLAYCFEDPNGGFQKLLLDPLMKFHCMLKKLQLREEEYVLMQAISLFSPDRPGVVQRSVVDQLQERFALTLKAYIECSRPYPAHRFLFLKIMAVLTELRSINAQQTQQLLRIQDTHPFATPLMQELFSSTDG
# How it was run: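 Luminescent readout (One-Glo luciferase, 30 min room temperature) followed 24 hr compound treatment at 37 C of rPXR cells plated 2,000 per well and preincubated 5hr; qHTS format with compounds delivered in DMSO.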
# [14] = target: Nuclear receptor subfamily 1 group I member 2 (Homo sapiens) (UniProt O75469); experiment: CYP3A4 induction through human pregnane X receptor (PXR) by small molecules, qHTS assay (AID 1346984); further: nearly all actives have a fitted effect of over 40% in size
# How it was run: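 Human PXR activation is tracked via CYP3A4 promoter-luciferase in DPX-2 (HepG2) cells. Compounds treat cells for 24hr at 37C, and luminescence is read after One-Glo.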
# [15] = target: Nuclear receptor subfamily 1 group I member 2 (Homo sapiens) (UniProt O75469); experiment: Human pregnane X receptor (PXR) activation by small molecules, qHTS assay (AID 1346985); further: nearly all actives have a fitted effect of over 40% in size
# How it was run: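 DPX-2 cells (HepG2 co-transfected with a PXR response element and a CYP3A4-promoter luciferase construct) were seeded at 2,000 per well, rested 5 hr at 37C, then exposed to DMSO-dissolved compounds for 24 hr. Activation was read as luciferase luminescence.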
# [16] = target: Aryl hydrocarbon receptor (Homo sapiens) (UniProt P35869); experiment: qHTS assay to identify small molecule that activate the aryl hydrocarbon receptor (AhR) signaling pathway (AID 743085); further: nearly all actives have a fitted effect of over 15% in size; further: potency means the concentration at half of the fitted maximal effect;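 on activation: HG2L7.5c1 human HepG2 liver cells with stably integrated DRE-driven firefly reporter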
# Aryl hydrocarbon receptor (Homo sapiens), sequence (P35869 whole entry, looked up): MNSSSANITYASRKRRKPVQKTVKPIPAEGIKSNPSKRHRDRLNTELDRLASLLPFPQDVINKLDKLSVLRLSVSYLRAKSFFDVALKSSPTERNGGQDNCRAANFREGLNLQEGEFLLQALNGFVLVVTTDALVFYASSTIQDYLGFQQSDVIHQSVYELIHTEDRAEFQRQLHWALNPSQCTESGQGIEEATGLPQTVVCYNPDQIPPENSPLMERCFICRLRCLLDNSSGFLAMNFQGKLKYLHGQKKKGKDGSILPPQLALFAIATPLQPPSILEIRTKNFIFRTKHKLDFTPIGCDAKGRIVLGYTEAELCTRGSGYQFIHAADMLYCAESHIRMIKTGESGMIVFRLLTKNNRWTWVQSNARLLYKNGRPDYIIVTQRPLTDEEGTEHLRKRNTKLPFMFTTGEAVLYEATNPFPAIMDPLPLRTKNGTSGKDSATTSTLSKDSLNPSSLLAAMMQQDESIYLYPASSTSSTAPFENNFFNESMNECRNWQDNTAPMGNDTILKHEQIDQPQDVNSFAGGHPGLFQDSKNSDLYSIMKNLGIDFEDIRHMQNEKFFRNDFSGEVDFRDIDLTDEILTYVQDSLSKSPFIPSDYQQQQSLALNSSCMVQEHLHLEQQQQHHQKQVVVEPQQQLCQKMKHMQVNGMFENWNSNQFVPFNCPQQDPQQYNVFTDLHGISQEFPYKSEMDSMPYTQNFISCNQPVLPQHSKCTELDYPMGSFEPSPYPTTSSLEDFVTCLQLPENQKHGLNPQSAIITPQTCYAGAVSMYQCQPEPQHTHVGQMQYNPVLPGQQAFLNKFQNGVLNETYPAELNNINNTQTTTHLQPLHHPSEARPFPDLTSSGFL
# How it was run: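 Stably transfected human liver carcinoma cells (HG2L7.5c1; 20 DRE-firefly luciferase) were incubated 5 h, dosed, and kept 24 h at 37C. Agonism was scored from increased luciferase luminescence.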
# [17] = qHTS assay to identify small molecule antagonists of the estrogen receptor alpha (ER-alpha) signaling pathway using the BG1 cell line (AID 743080; calls by dose curve;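 further: BG1 cells stimulated with 17beta-estradiol alongside compound; nearly all actives have a fitted effect of over 25% in size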)
# How it was run: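 Luciferase inhibition measured with ONE-Glo after 30 min at RT in BG1Luc4E2 cells given test compounds and 17beta-estradiol for 21.5 h at 37 C; CellTiter-Fluor viability read in the same wells beforehand.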
Compound,Potency [1],Potency [2],Potency [3],Potency [4],Potency [5],Potency [6],Potency [7],Potency [8],Potency (Aromatase (Homo sapiens)),Potency [9],Potency [10],Potency [11],Potency [12],max activation [13] [%],Potency [14],Potency [15],Potency [16],Potency [17],activation [7]
CN1c2c(nc(N)[nH]c2=O)NCC1CNc1ccc(C(=O)NC(CCC(=O)O)C(=O)O)cc1 (configuration not stated),inactive,inactive,inactive,inactive,inactive,inactive,inactive,inactive,inactive,inactive,inactive,inactive,inactive,-0.71,inactive,inactive,,,
CCCCCCCCCCCCCCCCCCCCCCO,inactive,inactive,inactive,,inactive,,,inactive,inactive,inactive,inactive,inactive,inactive,-1.89,inactive,inactive,inactive,,
COc1c(O[C@@H]2O[C@H](CO)[C@@H](O)[C@H](O)[C@H]2O)cc2c(c1OC)-c1ccc(SC)c(=O)cc1[C@@H](NC(C)=O)CC2,inactive,inactive,inactive,,inactive,,,inactive,inactive,inactive,inactive,inactive,inactive,-2.99,inactive,inactive,inactive,,
CCCc1nc(C(C)(C)O)c(C(=O)OCc2oc(=O)oc2C)n1Cc1ccc(-c2ccccc2-c2nn[nH]n2)cc1,inactive,inactive,inactive,,inactive,,,inactive,inactive,inactive,inactive,inactive,inactive,-4.8,inactive,inactive,inactive,,
COc1ccc(/C=C/C(=O)OCCC(C)C)cc1,inactive,inactive,inactive,inactive,inactive,inactive,,inactive,inactive,inactive,inactive,inactive,inactive,9.31,inactive,inactive,inactive,,
O=C(NNCNNC(=O)c1ccncc1)c1ccncc1,inactive,inactive,inactive,,inactive,,,inactive,inactive,inactive,inactive,inactive,inactive,-3.41,inactive,inactive,4.73 µM (active),,
CCC(Cc1c(I)cc(I)c(O)c1I)C(=O)O (configuration not stated),inactive,inactive,inactive,inactive,inactive,,,inactive,inactive,inactive,inactive,,inactive,-2.63,inactive,inactive,,inactive,
CCCC1C(=O)N2C(N(C)C)=Nc3ccc(C)cc3N2C1=O (configuration not stated),inactive,inactive,inactive,,inactive,,,inactive,inactive,inactive,inactive,,inactive,5.29,inactive,inactive,,,
CO[C@@]1(NC(=O)C2SC(=C(C(N)=O)C(=O)O)S2)C(=O)N2C(C(=O)O)=C(CSc3nnnn3C)CS[C@@H]21 (some centres not stated),inactive,inactive,inactive,,inactive,,,inactive,inactive,inactive,inactive,inactive,inactive,-1.7,inactive,inactive,inactive,,
CC(C)C[C@H](NC(=O)[C@@H](Cc1c[nH]c2ccccc12)NC(=O)[C@H](Cc1ccc(O)cc1)NC(=O)[C@H](CO)NC(=O)[C@H](Cc1c[nH]c2ccccc12)NC(=O)[C@H](Cc1cnc[nH]1)NC(=O)[C@@H]1CCC(=O)N1)C(=O)N[C@@H](CCCN=C(N)N)C(=O)N1CCC[C@@H]1C(=O)NCC(N)=O,inactive,inactive,inactive,,inactive,,,inactive,inactive,inactive,inactive,inactive,inactive,-2.6,inactive,inactive,inactive,,
O=P(O)(O)OC[C@H]1O[C@](O)(COP(=O)(O)O)[C@@H](O)[C@@H]1O,inactive,inactive,inactive,inactive,inactive,,10.6 µM (active),inactive,inactive,inactive,inactive,inactive,inactive,-2.72,inactive,inactive,inactive,inactive,
O=C1NC(=O)[C@H]2[C@@H]1[C@@H]1C=C[C@H]2C1,inactive,inactive,inactive,,inactive,,,inactive,inactive,inactive,inactive,inactive,inactive,-2.18,inactive,inactive,inactive,,
O=c1oc2cc(O)ccc2s1,inactive,inactive,inactive,,inactive,inactive,inactive,inactive,inactive,inactive,inactive,inactive,inactive,-17.1,inactive,inactive,inactive,inactive,
C[C@]12CC[C@@H]3c4ccc(O)cc4CC[C@H]3[C@@H]1CC[C@@H]2OP(=O)(O)O,inactive,inactive,inactive,,inactive,0.0013 µM [inconclusive] (active),0.0021 µM (active),inactive,inactive,inactive,inactive,inactive,inactive,0.522,inactive,inactive,inactive,inactive,
C[C@]12CC[C@@H]3c4ccc(OC(=O)c5ccccc5)cc4CC[C@H]3[C@@H]1CC[C@@H]2O,inactive,inactive,inactive,,inactive,0.0007 µM [inconclusive] (active),,inactive,inactive,inactive,inactive,inactive,inactive,-1.5,inactive,inactive,inactive,,82.8% (active)
C=C(NC(=O)C(=C)NC(=O)c1csc(C2=N[C@@H]3c4csc(n4)[C@H]4NC(=O)c5csc(n5)[C@H]([C@](C)(O)[C@@H](C)O)NC(=O)[C@H]5CSC(=N5)C(=CC)NC(=O)C([C@@H](C)O)NC(=O)c5csc(n5)[C@]3(CC2)NC(=O)[C@H](C)NC(=O)C(=C)NC(=O)[C@H](C)NC(=O)C([C@@H](C)CC)NC2C=Cc3c([C@H](C)O)cc(nc3C2O)C(=O)O[C@@H]4C)n1)C(N)=O (some centres not stated),8.04 µM (active),12.7 µM (active),5.69 µM (active),,inactive,,inactive,,inactive,11.4 µM (active),inactive,,inactive,-3.21,inactive,inactive,inactive,inactive,
